An excerpt weighted towards active compounds, which were near 11% of everything screened.
Pf growth 48h = P. falciparum growth inhibition at 48 hours (one generation). P. falciparum luciferase growth in erythrocytes, 48 h. Potency, µM (top dose mostly 28.7 µM), for the others: at the highest dose activity change, negative = inhibition, usual class: inhibitors. 310,000 tested, 5.9% active. AID 504832; note: % is set by controls: 0 for no effect and ±100 for the full control effect
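Luminescence readout; reporter = integrated firefly luciferase in P. falciparum. RBC culture at 2% hematocrit, 0.1% parasitemia final, 37 C/5% CO2; decreased signal taken as growth inhibition.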
VACV Venus inh = vaccinia inhibition (Venus reporter); 330,000 tested, 0.46% active; AID 720580; Vaccinia virus Venus reporter expression, fluorescence; Potency, µM (highest dose often 36.5 µM), inactives show at the highest dose activity change, negative = inhibition, hits mostly inhibitors; calls by dose curve; tested in A549 cells; note: % is set by controls: 0 for no effect and ±100 for the full control effect; nearly all actives have a fitted effect of over 30% in size
HCV inh = HCV inhibition; Huh7.5.1 HCVcc-Cre infection, luciferase reporter, 44 h; AID 651820; 340,000 tested, 3.4% active; Potency, µM (titrated, usually from 41.8 µM), for the others: top-dose activity change, negative = inhibition, hits mostly inhibitors; note: % is set by controls: 0 for no effect and ±100 for the full control effect
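Seed cells (1,000/well) for 4 h; treat with compound and infect with HCVcc-Cre, moi about 0.5. Incubate 44 h, then detect luciferase activity.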
Pf growth 96h = P. falciparum growth inhibition at 96 hours; P. falciparum luciferase reporter growth, 96 h; Potency, µM (highest dose often 28.7 µM), for the others: top-dose activity change, negative = inhibition, usual class: inhibitors; 320,000 tested, 6.9% active; AID 504834; note: % is set by controls: 0 for no effect and ±100 for the full control effect
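Two parasite generations (96 h, 37 C, 5% CO2) of compound exposure in infected erythrocytes (0.05% parasitemia, 2% hematocrit). Luciferase-reporter P. falciparum; decreased luminescence indicates inhibited growth, aimed at apicoplast-acting delayed death.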
NS1 inh = influenza NS1 inhibition; Potency, µM (highest dose often 46.1 µM), for the others: top-dose activity, positive = more growth; 270,000 tested, 0.4% active; AID 2326; calls by dose curve; note: actives are rising curves; nearly all actives have a fitted effect of over 50% in size
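Compounds were scored for reversing the slow growth caused by influenza A NS1 in S. cerevisiae, measured by optical density at 600 nm. Assay medium contained 2% galactose at pH 6.0; NS1-free yeast of the same strain were the positive control.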
Vaccinia mCherry = vaccinia inhibition (mCherry reporter). Vaccinia virus mCherry reporter infection, fluorescence. Potency, µM (titrated, usually from 36.5 µM), for inactives: at the highest dose activity change, negative = inhibition, hits mostly inhibitors. 310,000 tested, 0.63% active; calls by dose curve; tested in A549 cells; note: % is set by controls: 0 for no effect and ±100 for the full control effect; nearly all actives have a fitted effect of over 35% in size
An asterisk follows results filed as active; i = inactive; ? = inconclusive; nt = no result shown; [ ] = remark or other dose. Unless noted, calls come from the whole dose curve; as a rule, active = well fitted inhibition curve with a large enough effect; inconclusive = small, poorly fitted or top-dose-only effect, or another doubt; inactive = no such curve, though single readings can be large or run the other way. Potency is the fitted concentration of half-maximal effect.

SMILES	Pf growth 48h	VACV Venus inh	HCV inh	Pf growth 96h	NS1 inh	Vaccinia mCherry
CC(=O)Oc1ccc(NC(=O)C2CCCCC2)c(C(=O)O)c1	-13%	nt	8%	nt	5%	nt
Cc1ccc(C(C)C)c(OCc2nc(-c3nonc3N)no2)c1	nt	?	-18%	4.7µM*	-15%	i
Cc1[nH]n(-c2ccccc2)c(=O)c1C(C[N+](=O)[O-])c1ccccc1Cl (configuration not stated)	-4%	-10%	2%	nt	-79%	-13%
O=C(NC1CCCCC1)c1nn2c(C(F)(F)F)cc(-c3ccco3)nc2c1Br	16%	-18%	-22%	-10%	1%	nt
Cc1ccc(NC(=S)N2CCCC(c3nc4ccccc4[nH]3)C2)cc1 (configuration not stated)	-18%	nt	2.5µM*	-14%	2%	nt
CCC(C)(C)NC(=O)CN(C(=O)CCC(=O)Nc1nccs1)c1ccccc1C	-24%	-14%	26%	10µM*	3%	i
COCCn1c(C)cc(C(=O)CSc2nc(C)nc3sc4c(c23)CCC4)c1C	nt	nt	10µM*	nt	-10%	nt
COc1ccc(Cn2c(SCC#N)nc3ccc(N4CCOCC4)cc3c2=O)cc1	-12%	-12%	5µM*	0%	nt	-23%
COc1cccc2cc(-c3nnc(-c4ccc(Cl)cc4)o3)c(=O)oc12	nt	-2%	nt	nt	nt	-9%
O=C1c2ccccc2-c2c1cccc2C(=O)N1CCCCC1	33%	-3%	2%	3%	-22%	nt
CCc1cccc(C)c1NC(=S)N(Cc1cccnc1)Cc1ccco1	?	0%	?	12µM*	-8%	i
O=C(/C=C/c1ccccc1)CC(O)(c1ccccc1)C(F)(F)C(F)F (configuration not stated)	nt	-21%	?	7.4µM*	-123%	-5%
CCN(CCNC(=O)CN(C)S(=O)(=O)c1cccc2nsnc12)c1ccccc1	nt	-14%	-19%	12µM*	-3%	-15%
COC(=O)c1[nH]c2ccc(C)cc2c1NC(=O)C(C)N1CCN(C2CCCCC2)CC1 (configuration not stated)	?	-16%	9%	10µM*	-10%	nt
O=C(Cn1nnc(-c2ccccc2)n1)N/N=C/c1ccco1	-19%	-9%	13µM*	306%	nt	-10%
COc1ccc(-n2c(=S)[nH]c3cc(C(=O)N4CCN(c5ccccc5)CC4)ccc3c2=O)cc1	-9%	-9%	?	2.1µM*	11%	-22%
O=C(Nc1ccc(F)cc1F)c1cc2nc3c(c(C(F)(F)F)n2n1)CCCC3	129%	-7%	-12%	10µM*	6%	-2%
O=C1c2ccccc2NC(c2ccco2)N1NS(=O)(=O)c1ccccc1 (configuration not stated)	16%	-6%	1%	?	nt	i
COc1ccccc1OCCNC(=O)C(CCSC)NS(=O)(=O)c1ccccc1F (configuration not stated)	-7%	-8%	1%	6%	nt	-10%
O=C(c1ccc(CS(=O)c2ccccc2Cl)o1)N1CCCCCC1 (configuration not stated)	-3%	7%[7.34 µM]	2%	-24%	-10%	2%[7.34 µM]
Cc1[nH]ccc(=O)c1OCc1c(F)cccc1Cl	12%	-8%	22%	35%	nt	i
CCN(CC)c1ccc(/C=C/c2ccc3ccc(OC)cc3[n+]2CC)cc1	1.9µM*	nt	2.2µM*	-4%	-68%	nt
OCCCc1nc2n(n1)C(c1ccccc1)C=C(c1ccc(F)cc1)N2 (configuration not stated)	?	nt	11µM*	-13%	10%	nt
O=C(c1ccc(CNS(=O)(=O)c2ccccc2)cc1)N1CCN(Cc2ccccc2)CC1	-20%	-25%	11µM*	nt	-8%	-3%
O=C(NCc1ccccc1)Nc1cccn(Cc2c(F)cccc2Cl)c1=O	-24%	nt	?	-39%	0%	nt
SMILES	Pf growth 48h	VACV Venus inh	HCV inh	Pf growth 96h	NS1 inh	Vaccinia mCherry
O=C(O)c1ccc2c(c1)C(=O)N(CCc1ccc(O)cc1)C2=O	3%	nt	nt	-7%	nt	nt
CCCCn1c(CN2CCN(c3ccccc3)CC2)nc2c1c(=O)n(C)c(=O)n2C	?	?	7.1µM*	?	-28%	?
Clc1ccc(-n2nnc(-c3nccs3)n2)cc1Cl	328%	-16%	15%	i	-32%	-5%
O=[N+]([O-])c1ccc(N2CCOCC2)cc1O	22%	-25%	-3%	30%	1%	-19%
CCn1cc(SCC(=O)NC2CCCC2)c2ccccc21	7.4µM*	-20%	-21%	?	-16%	i
O=C(COC(=O)C1CC(O)CN1S(=O)(=O)c1ccc(Cl)cc1)c1ccccc1Cl (configuration not stated)	15%	-10%	13%	57%	-3%	-2%
Oc1[nH]c2ccccc2c1N=Nc1ccc(C(F)(F)F)cn1	69%	-6%	-1%	113%	-1%	nt
COc1cccc(C(=O)NC2CC3CCCC(C2)N3Cc2ccc(F)cc2)c1 (configuration not stated)	nt	-11%	nt	nt	nt	i
Cc1csc(N/N=C/c2c(F)cccc2Cl)n1	109%	5µM*	3%	96%	-8%	3.5µM*
COc1ccc(CCNC(=O)c2cc3c(=O)n4cccc(C)c4nc3n(CCCN3CCOCC3)c2=N)cc1	?	nt	?	?	3%	nt
Cc1ccc2oc(=O)cc(CN3CCN(C/C=C/c4ccccc4)CC3)c2c1	?	2%[7.34 µM]	10µM*	8.3µM*	5%	-16%[7.34 µM]
Cn1c(=O)c2c(nc(CN3CCc4ccccc4C3)n2Cc2ccccc2)n(C)c1=O	13µM*	-15%	13µM*	12µM*	-50%	-26%
Cc1cc(NC(=O)c2cccc(S(=O)(=O)N3CCCCCC3)c2)no1	nt	nt	5%	8.3µM*	-7%	nt
COc1ccc(C(=O)N/C(=C\c2ccc(-c3cccc([N+](=O)[O-])c3)o2)C(=O)NCCCN2CCOCC2)cc1	nt	?	nt	nt	nt	-9%
O=C(CN1CCN(Cc2ccccc2)CC1)N/N=C\C=C/c1ccco1	12%	0%	36%	15%	-5%	-9%
Cc1ccc(S(=O)(=O)N2CCCCC2)cc1NC(=O)COC(=O)c1ccc(O)cc1	?	-14%	?	0.23µM*	nt	-5%
CCC1CN(C(=O)Nc2cc(C)cc(C)c2)c2ccccc2O1 (configuration not stated)	nt	-19%	nt	nt	nt	-5%
c1ccc(C2=Nn3c(nnc3-c3cccs3)SC2)cc1	-12%	5%	?	3%	-3%	19%
CCSc1ncc(Cl)c(C(=O)N(Cc2ccc(N(C)C)cc2)C2CCS(=O)(=O)C2)n1 (configuration not stated)	10µM*	-4%	-12%	9%	-12%	-14%
Cc1ccc(NC(=O)CCNC(=O)c2ccc(Cl)cc2)cc1F	20%	-10%	4%	64%	-9%	i

Screens as filed in PubChem BioAssay.
